Screening data: PubChem BioAssay, National Center for Advancing Translational Sciences (NCATS)
An excerpt weighted towards active compounds, which were near 5.7% of everything screened.
Nrf2 block: Nrf2 qHTS screen for inhibitors; 2.1% of 360,000 active; Potency, µM (titrated, usually from 46 µM), without a hit: at the highest dose activity change, negative = inhibition, actives largely listed as inhibitors; A549 ARE-Fluc reporter, luciferase luminescence, 18-24 h; AID 504444, 2011; also: potency is read from the fitted curve at half-maximal effect; nearly all actives have a fitted effect of over 60% in size
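Two sequential reads on A549 ARE_Fluc cells exposed to compound for 18-24 h: a CellTiter-Fluor fluorescence read for viability, then a luciferase luminescence read for Nrf2/ARE activity.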
PI4K2A inh: qHTS for small molecular inhibitors of PI4K2A; purified PI4K2A, ADP-Glo luminescence, 1 h; stronger effect = lower value; Phosphatidylinositol 4-kinase type 2-alpha (Homo sapiens), Q9BTU6; AID 1346378, 2018; 0.13% of 420,000 active; activity change, negative = inhibition, % at 76.9 µM; in the data active = activity change below about -50%; inconclusive = mostly about -30% to -49%;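 also: -100% = wells without enzyme as full effect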
Target sequence (Q9BTU6 whole entry, looked up): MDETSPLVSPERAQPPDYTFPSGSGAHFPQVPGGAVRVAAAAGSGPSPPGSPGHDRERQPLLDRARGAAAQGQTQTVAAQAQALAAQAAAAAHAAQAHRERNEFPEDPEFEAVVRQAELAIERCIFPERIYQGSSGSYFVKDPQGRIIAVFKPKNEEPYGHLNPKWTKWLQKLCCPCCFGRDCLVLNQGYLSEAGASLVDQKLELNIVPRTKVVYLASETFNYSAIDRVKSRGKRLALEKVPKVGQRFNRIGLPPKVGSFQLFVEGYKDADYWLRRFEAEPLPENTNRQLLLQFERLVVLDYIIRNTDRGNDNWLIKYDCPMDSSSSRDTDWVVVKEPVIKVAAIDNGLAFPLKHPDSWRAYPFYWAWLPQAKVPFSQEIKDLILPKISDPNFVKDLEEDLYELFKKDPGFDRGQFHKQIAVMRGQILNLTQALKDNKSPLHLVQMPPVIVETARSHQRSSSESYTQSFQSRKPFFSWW
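PI4K2A activity was measured by ADP-Glo luminescence: enzyme (4 ug/mL stock) and phosphatidylinositol (1.2 mM stock) in Tris pH 7.5/MgCl2/EGTA/Triton X-100 buffer were reacted with ATP (300 microM stock) for one hour at ambient temperature.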
Giardia kill: Small Molecules that selectively kill Giardia lamblia: qHTS | Giardia lamblia trophozoite viability | activity change, % at 7.66 µM, hits read low | 0.15% of 340,000 active | AID 540267, 2011; in the data active = activity change below about -80%; inconclusive = between about -30% and that limit;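 also: parasites exposed to compound for two days anaerobically before the ATP read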
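Giardia lamblia trophozoites (100 cells/well) were incubated with compounds for 48 h at 37 deg C under anaerobic conditions. Viability was read as ATP content by one-step luminescence after 15-30 min at room temperature.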
KB-V1 cytotox: qHTS assay for MDR1-selective chemotherapeutics: Primary screen using the drug-selected MDR subline cells KB-V1 | KB-V1 MDR cells viability, CellTiter-Glo, 72 h | Potency, µM (doses to about 46.1 µM), actives largely listed as cytotoxic | 3.4% of 400,000 active | AID 1347076, 2019; also: potency is read from the fitted curve at half-maximal effect; nearly all actives have a fitted effect of over 60% in size
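Luminescent ATP read-out (CellTiter-Glo, 10 min) measures survival of drug-selected KB-V1 MDR cells after 72 h, 37 degrees C compound exposure. Medium: phenol-red-free DMEM, 10% FBS. Values from fitted concentration-response curves.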
A549 viability: Nrf2 qHTS screen for inhibitors: counterscreen for cytotoxicity; Potency, µM (titrated, usually from 46 µM), for inactives: top-dose activity change, negative = cytotoxicity, usual class: inhibitors; AID 504648, 2011; 0.16% of 390,000 active; A549 ARE-Fluc cells, CellTiter-Fluor viability, 18-24 h; also: potency is read from the fitted curve at half-maximal effect
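A549 ARE-Fluc cells in 5% FBS OPTI-MEM, 5000 cells/well, rested 2 h then exposed to compounds in concentration-response for 18-24 h at 37 °C. Viability by CellTiter-Fluor fluorescence (Ex 405/Em 525) after 30 min; luciferase luminescence (BugLite, 15 min, RT) read afterwards.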
KB-3-1 tox: qHTS assay for MDR1-selective chemotherapeutics: Primary screen using the parental adenocarcinoma cell KB-3-1; KB-3-1 viability, CellTiter-Glo ATP luminescence, 72 h; Potency, µM (highest dose often 46.1 µM), actives largely listed as cytotoxic; 1.4% of 400,000 active; also: potency is read from the fitted curve at half-maximal effect; nearly all actives have a fitted effect of over 60% in size
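Here the drug-naive KB-3-1 line serves as comparator for MDR sub-line selectivity; cells received compound titrations, 72 h at 37 °C, then CellTiter-Glo readout.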
The depositor's hits bear a star; i = inactive; ? = inconclusive; / = no result shown; ! = a repeat was not active. Unless noted, calls follow the shape of the dose curve; as a rule, active = well fitted curve in the direction sought with a large enough effect; inconclusive = small, poorly fitted or top-dose-only effect, or another doubt; inactive = no such curve, though single readings can be large; an effect the other way counts as inactive or inconclusive. Unless noted, % is scaled to controls: 0 for no effect and ±100 for the full control effect.

SMILES	Nrf2 block	PI4K2A inh	Giardia kill	KB-V1 cytotox	A549 viability	KB-3-1 tox
CSc1cccc(NC(=O)CN(Cc2ccc(Cl)cc2)S(C)(=O)=O)c1	/	2	-2	12µM*	5%	i
Cc1cc(NS(=O)(=O)c2ccc(NC(=O)CSc3nnc(-c4ccncc4)n3Cc3ccco3)cc2)nc(C)n1	/	-7	/	/	/	/
CCn1c(=O)c(=O)[nH]c2cc(C(=O)NC3CCCc4ccccc43)ccc21 (stereo not given)	-17%	-3	18	i	-17%	10µM*
COC(=O)[C@]12C[C@H](CC(=O)N3CCCC3)C(=O)N(CCC3=CCCCC3)C1=C[C@H](C(C)C)O[C@@H]2C1CC1	/	-1	/	/	/	/
O=S(=O)(c1ccc(CN2CCOCCOCCN(Cc3ccc(S(=O)(=O)C(F)(F)F)cc3)CCOCC2)cc1)C(F)(F)F	/	3	/	/	/	/
O=C(Nc1ccccn1)c1ccc(S(=O)(=O)N2CCCC2)cc1	3%	0	-16	i	-4%	i
CSc1ccccc1NC(=O)CN(Cc1ccccc1)S(C)(=O)=O	-19%	5	13	21µM*	?	i
CC(=C\C=O)/C(C)=C/CC[C@@H]1O[C@@H]2C[C@@H]3O[C@](C)(C[C@H]4C[C@H](O)[C@@H]5O[C@@H]6C[C@H](O)[C@@H](C)O[C@@]6(C)CC[C@H]5O4)[C@@H](O)CC[C@@]3(C)O[C@H]2[C@@H](O)[C@@H]1C	/	-4	/	/	/	/
CCOC(=O)c1ccc(S(=O)(=O)N2CCN(C(=O)c3nn(C)c(=O)c4ccccc34)CC2)cc1	10%	0	9	i	6%	i
N#Cc1cc2cc3c(cc2nc1N1CCCCC1)OCCO3	2%	-10	3	i	3%	i
COc1ccc2ccccc2c1-c1c(C(=O)c2ccc(Br)cc2)[nH]c(N)c1C(=O)NC1CCCCC1	/	4	/	/	/	/
O=C1C(Cc2cccc([N+](=O)[O-])c2)SC(=Nc2ccccc2)N1c1ccccc1 (stereo not given)	-5%	-6	12	21µM*	0%	i
Cc1cnc2ccc(I)cc2c1/C=C/c1ccc(N(C)C)cc1	/	/	/	?	/	12µM*
CCOc1ccccc1-c1noc(CCCC(=O)Nc2cccc(C(F)(F)F)c2)n1	?	5	/	i	-3%	i
CN1CC(c2ccccc2Cl)C2(COc3ccccc3C2=O)C12C(=O)Nc1ccccc12 (stereo not given)	21µM*	-4	12	?	-26%	?
Cc1cnc(NC(=O)Cc2ccc(Br)cc2)s1	9%	-5	-4	i	-7%	i
O=C(OCc1nc2ccc(Cl)cc2n1CCO)c1ccccc1C(=O)c1ccccc1	-3%	3	4	16µM*	8%	i
O=C(/C=C/c1ccccc1)NC(=S)Nc1ccccc1C(=O)NC1CCCCC1	-28%	-2	-11	?	0%	i
CC(C)c1cnc2c(c1SCc1cccc(F)c1)c(=O)n(C)c(=O)n2C	/	1	/	/	4%	/
Cc1nn(Cc2ccccc2)c(Cl)c1C(=O)OCc1nnc(-c2ccc(Cl)cc2)o1	/	-9	8	i	16%	i
COC(=O)c1ccc2c(c1)C(NC(C)=O)CCc1cc(OC)c(OC)c(OC)c1-2 (stereo not given)	?	-1	-5	0.82µM*	-18%	0.15µM*
CCN(CC)CCCN(C(=O)c1cccs1)c1nc(-c2ccc(OC)cc2)cs1	?	0	-12	8.2µM*	?	?
OCCCNc1nc(-c2ccc(Cl)cc2)nnc1-c1ccc(Br)cc1	?	-2	-5	i	-3%	23µM*
COc1cc(/C=C2\SC(=S)N(CCC(=O)NC3CCCC3)C2=O)cc(OC)c1OC	?	7	-1	i	-15%	?
COc1ccc(-c2nc3ccccc3c(=O)n2NC(=O)Cc2ccccc2)cc1	12%	4	5	15µM*	-7%	i
SMILES	Nrf2 block	PI4K2A inh	Giardia kill	KB-V1 cytotox	A549 viability	KB-3-1 tox
Cc1cc(C(=O)COc2ccccc2Cl)c(C)n1-c1ccc2c(c1)OCO2	?	2	-14	13µM*	0%	18µM*
CNC(=S)N/N=C/c1ccc(-c2cc([N+](=O)[O-])ccc2Cl)o1	?	-2	-19	i	-7%	7.3µM*
CCc1ccccc1NC(=O)C(=O)NCC(c1cccnc1)N1CCc2ccccc21 (stereo not given)	38%	1	/	i	-11%	i
COc1ccc(/C=N/Nc2nc(-c3ccc(Cl)cc3)cc(C(F)(F)F)n2)cc1OC	-26%	-1	4	7.3µM*	-2%	i
CCc1ccc(CNCC(=O)N2CCC3(CC2)OCCO3)s1	/	-5	/	/	/	/
O=C(c1cc2ccccc2[nH]1)c1cc2cc(O)ccc2[nH]1	/	/	/	i	/	i
Cc1sc2nc(C3CC3)nc(N3CCN(C(=O)c4ccc(Cl)cc4)CC3)c2c1C	?	-11	3	18µM*	-1%	?
COc1ccc(CCNC(=O)c2ccc3nc(N4CCCCC4)sc3c2)cc1OC	-26%	-10	7	18µM*	-1%	i
CCOC(=O)c1cc(OCc2csc(-c3ccccc3)n2)cc(C(=O)OCC)c1	/	/	/	i	/	i
COC(=O)Cc1c[nH]c2cccc(OCC(O)CN(Cc3ccc([N+](=O)[O-])cc3)C(C)(C)C)c12 (stereo not given)	-13%	-1	2	5.8µM*	-4%	i
CCCN1C(C(=O)c2ccccc2)=C(OC(=O)COc2ccc(C)cc2)c2ccccc2S1(=O)=O	18µM*	5	/	/	?	/
OCCCNc1c2ccccc2nc2ccccc12	8.2µM*	1	7	?	?	8.2µM*
CC(C)(C)CCN1CCC[C@H](NC(=O)COc2ccc(F)c(Cl)c2)C1	/	2	/	/	/	/
Cc1[nH]c2ccccc2c1C(=O)CSC(=S)N1CCCCC1	?	0	-12	13µM*	-2%	i
Cc1cc(Sc2nnc(/N=C/N(C)C)s2)c2ccccc2n1	7.3µM*	3	-16	i	-14%	?
O=C(CNC(=O)c1ccccc1F)OCc1nc2ccc(Cl)cc2n1CCO	13%	5	42	i	14%	i
CCc1nnc(NC(=O)c2ccc(Cl)c(S(=O)(=O)N3CCc4ccccc4C3)c2)s1	18µM*	-1	2	i	-4%	i
CCn1c(=O)cc(SCC(=O)N2CCN(c3ccccc3F)CC2)c2ccccc21	-25%	1	17	23µM*!	-2%	i
